Source: PubChem
The entries come from a sample that favours hits as a whole.
TSHR agonist – agonists of human thyroid stimulating hormone receptor; 73,000 compounds, 0.48% hits; HEK293-CNG-TSHR cells (CNG channel as cAMP sensor), membrane potential dye, cAMP; AID 926; P16473; Potency, µM (doses to about 57.1 µM), inactives show at the highest dose activation, most hits filed as activators; active = well fitted activation curve with a large enough effect in the main read-out, with a control signal flat, not every such curve was filed as active; inconclusive = small, poorly fitted or top-dose-only effect, or a change in a side signal; inactive = no such curve, though single readings can be large or run the other way; % of control where 0% means no effect;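 note: the control signal comes from parental cells without the receptor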
Target sequence (P16473 whole entry, looked up): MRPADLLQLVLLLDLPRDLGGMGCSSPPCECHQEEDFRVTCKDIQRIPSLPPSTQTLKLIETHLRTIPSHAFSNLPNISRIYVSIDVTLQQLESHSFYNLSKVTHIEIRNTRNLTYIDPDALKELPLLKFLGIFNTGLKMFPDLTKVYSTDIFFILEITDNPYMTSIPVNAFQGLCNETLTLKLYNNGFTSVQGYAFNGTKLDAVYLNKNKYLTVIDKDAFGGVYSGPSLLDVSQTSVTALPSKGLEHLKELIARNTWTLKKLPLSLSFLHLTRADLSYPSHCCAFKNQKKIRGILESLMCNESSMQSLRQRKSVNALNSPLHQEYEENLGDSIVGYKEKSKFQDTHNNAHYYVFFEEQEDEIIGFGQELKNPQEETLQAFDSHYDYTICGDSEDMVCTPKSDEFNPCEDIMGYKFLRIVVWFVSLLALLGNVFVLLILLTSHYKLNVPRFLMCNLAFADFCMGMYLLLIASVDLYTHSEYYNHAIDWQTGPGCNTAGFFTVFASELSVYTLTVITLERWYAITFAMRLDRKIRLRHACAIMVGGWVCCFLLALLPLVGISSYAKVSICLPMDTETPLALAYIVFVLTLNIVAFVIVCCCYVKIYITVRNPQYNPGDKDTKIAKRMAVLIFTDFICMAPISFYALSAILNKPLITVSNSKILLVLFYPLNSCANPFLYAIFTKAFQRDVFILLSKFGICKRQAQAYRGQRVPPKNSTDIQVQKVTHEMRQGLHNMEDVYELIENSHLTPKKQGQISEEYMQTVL
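HEK 293 cells stably expressing TSHR and a cAMP-gated CNG channel; parental CNG-only cells as counterscreen. Cells preloaded 60 min with membrane potential dye plus 100 uM RO 20-1724, then compound 30 min; fluorescence read at 590 nm.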
HEK293 cAMP cs – raises cAMP in parental HEK293 cells, TSHR agonist counter-screen; parental HEK293 CNG cAMP sensor, membrane potential fluorescence; Potency, µM (titrated, usually from 57.1 µM), for the others: top-dose activation, actives largely listed as activators; 73,000 compounds, 2.5% hits; note: % of control where 0% means no effect; nearly all actives have a fitted effect of over 55% in size
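Counterscreen for endogenous-receptor signalling: CNG-channel HEK 293 cells report cAMP rise by membrane depolarization. After 60 min dye equilibration with 100 uM RO 20-1724, compounds incubated 30 min before bottom-read fluorescence at 590 nm.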
Imprint erasure – induces erasure of genomic imprints in mouse ES cells | mouse ES Peg3-LacZ reporter, beta-gal luminescence, 40 h | Potency, µM (titrated, usually from 60.7 µM), for inactives: top-dose activity change, positive = activation, most hits filed as activators | 110,000 compounds, 0.02% hits | AID 1948
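Imprint erasure is scored as LacZ activity from the silenced maternal Peg3 allele in feeder-free female ES cells cultured 40 h with LIF. Luminescence is normalized to in-plate negative controls and fitted to the Hill equation.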
The depositor's hits bear a star; i = inactive; ? = inconclusive; . = no result given; [ ] = another dose, or the depositor's remark. Unless noted, calls come from the whole dose curve; as a rule, active = well fitted activation curve with a large enough effect; inconclusive = small, poorly fitted or top-dose-only effect; inactive = no such curve, though single readings can be large or run the other way. Potency is the fitted concentration of half-maximal effect.

SMILES	TSHR agonist	HEK293 cAMP cs	Imprint erasure
Cc1ccc(-c2nc3nc4ccccc4nc3n2Cc2ccco2)cc1	?	25µM*	4%
COC(=O)c1ccccc1NC(=O)CN1CCN(C23CC4CC(CC(C4)C2)C3)CC1	?	7.9µM*	-8%
Cc1ccc2c(c1)N(C(=O)N1CCC(C(=O)NC3CCCCCC3)CC1)CC(C)O2 (centres undefined)	.	.	3%[10.9 µM]
c1ccc2c(c1)NC1(CCCCC1)n1c-2nc2ccccc21	.	2%	-79%
O=C(Oc1ccc(N(Cc2cccs2)C2=NS(=O)(=O)c3ccccc32)cc1)c1ccco1	5%	7%	-21%
COc1ccc(CNC(=O)c2ccc3c(c2)N(C)C(=O)C2CCCCN32)cc1OC (centres undefined)	.	.	-10%[10.9 µM]
COc1ccc(OCC(=O)N2CC3(C)CC2CC(C)(C)C3)cc1 (centres undefined)	?	i	-13%
CCN(CC)CCCn1c(-c2ccccc2)nc2c(NCCOC)nc(C)nc21	2%	21%	-3%
CSc1ccc(CCNC(=O)C2CCN(c3nc4ccccc4nc3C(F)(F)F)CC2)cc1	.	.	-10%[10.9 µM]
Cc1cccc2nc(-c3cccc(NS(=O)(=O)c4ccccc4)c3)cn12	.	.	-6%[10.9 µM]
C/C(N)=C(/C#N)C(=O)CSc1nnc(Nc2c(C)cccc2C)s1	-1%	5%	-8%
CCN(CC)c1ccc(NC(=O)c2cc3c(=O)n4cccc(C)c4nc3n2C)c(C)c1	.	.	-5%[10.9 µM]
CCOC(=O)c1ccccc1NC(=O)CSc1nnc(Cc2cccn2C)n1-c1ccc(C)cc1	?	32µM*	-29%
CCOc1ccc(C(=O)Nc2cccc(NC(=O)c3ccco3)c2)cc1Cl	.	.	-17%[10.9 µM]
COc1cccc(N(C(=O)c2cccs2)c2nc3ccccc3s2)c1	?	13µM*	-8%
COc1ccc(C(=O)COC(=O)c2ccco2)cc1	0%	-12%	-10%
CN1Cc2cc(C(=O)c3cc(Cl)cc(CSc4ncccn4)c3O)cnc2NC1=O	16µM*	13%	-19%
COc1cc(-c2noc(-c3cccs3)n2)cc(OC)c1OC	19%	15%	-12%
COc1ccccc1CNc1cc(-c2cccnc2)ncn1	?	?	-9%
Cc1ccccc1CS(=O)(=O)Cc1ccc(C(=O)NCCCN2CCCC2=O)o1	?	4µM*	1%
Cc1ccc2c(CN3CCN(Cc4ccc5c(c4)OCO5)CC3)cc(=O)oc2c1C	?	?	-5%
O=C(CN(Cc1cccs1)C(=O)CN1C(=O)COc2ccccc21)NCc1ccco1	?	16µM*	-6%
C[C@@H](CCc1ccc(O)cc1)NCCc1ccc(O)c(O)c1	?	?	-25%
CCN(CC)C(=O)c1sc2nc(-c3ccc(OC)cc3)cn2c1C	?	16µM*	-60%
CC(C)OCCCNC(=O)CCCn1c(SCC(=O)c2ccc(F)cc2)nc2c(sc3ccccc32)c1=O	.	.	-2%[10.9 µM]
SMILES	TSHR agonist	HEK293 cAMP cs	Imprint erasure
COc1ccc(-n2c(=O)c(C)nc3cnc(Oc4cccc(Cl)c4)nc32)cc1	?	16µM*	.
COc1ccc(Oc2ncc3nc(C)c(=O)n(Cc4ccc(F)cc4)c3n2)cc1	?	16µM*	.
CCOC(=O)Cc1ccc(NC(=O)N2CCc3c(sc4c3CCCC4)C2c2ccc(F)cc2)cc1 (centres undefined)	.	.	-13%[10.9 µM]
Cc1nc2nc(NC(=O)c3cccc(Cl)c3)[nH]n2c(=O)c1Cc1ccccc1	.	.	-8%[10.9 µM]
Cc1cnn(-c2ccc3nnc(-c4ccc(Br)cc4)n3n2)c1	?	10µM*	6%
COc1ccc(SCc2cc(=O)c3cc(Cl)ccc3[nH]2)cc1	.	.	-8%[10.9 µM]
CCOc1ccccc1NC(=O)N1C2CCCC1CC(NC(=O)C1CC1)C2 (centres undefined)	?	?	-11%
COC(=O)C1=C(C)N(C)C(C)=C(C(=O)OC)C1c1ccncc1	7%	3%	-9%
Cc1cc(-c2nnco2)c(C)n1-c1ccc(F)cc1	?	16µM*	-6%
COc1cc(-c2noc(CN3CCN(c4ccccc4)CC3)n2)cc(OC)c1OC	.	.	7%[10.9 µM]
O=C(CCn1cnc2ccccc2c1=O)Nc1ccc2c(c1)OCCO2	-12%	1%	-2%
COc1ccc(OC)c(NC(=O)c2ccc3nc(C(C)C)oc3c2)c1	.	.	-6%[10.9 µM]
O=c1c(CCc2ccccc2)nc2cnc(Nc3ccccc3)nc2n1Cc1cccs1	?	1.3µM*	.
O=C(NC1c2ccccc2-c2ccccc21)N1CCCCC1	?	3.2µM*	1%
O=C(COc1ccccc1)NCc1ccc2c(c1)CCN2C(=O)c1ccc(Cl)cc1	.	.	-8%[10.9 µM]
